HepG2 viability: HepG2 cytotoxicity, counter-screen for TGF-b inhibitors | HepG2 CAGA-GFP viability, ATP luminescence, 18 h | Potency, µM (top dose mostly 46.1 µM), for inactives: top-dose activity change, negative = cytotoxicity, most hits filed as cytotoxic | hit rate 0.76% among 410,000
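HepG2 CAGA-GFP cells (1000/well, DMEM with 1% FBS) received compound, then TGF-beta at 500 pg/mL final, and were incubated 18 hours at 37 degrees C. Viability was read by CellTiter-Glo luminescence. Media-only wells were set as complete cell-killing and DMSO as no toxicity.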
HT1080 IDH1KD tx: kills HT-1080 cells with IDH1 knockdown. HT-1080 IDH1 knockdown viability, ATP luminescence, 48 h. Potency, µM (titrated, usually from 46.1 µM), inactives show at the top dose activity, negative = toxicity, actives largely listed as cytotoxic. hit rate 2% among 360,000;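 further: 0% = DMSO wells and -100% = cell-free medium wells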
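Assay cells: HT-1080 with IDH1 knockdown, 750 per well, RPMI/5% FBS. Exposure: 48 h at 37 °C following 2 h pre-incubation. Read: CellTiter-Glo luminescence; fitted concentration-response, curve class assigned.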
TDP1 cell noCPT: qHTS for Inhibitors of human tyrosyl-DNA phosphodiesterase 1 (TDP1): qHTS in cells in absence of CPT; DT40 Tdp1-/- hTDP1 cells, no CPT, ATP luminescence, 48 h; Potency, µM (top dose mostly 46.2 µM), inactives show at the top dose activity change, negative = growth inhibition, hits mostly inhibitors; hit rate 15% among 420,000; further: on the % scale 0 is the no-effect control and ±100 the full control effect; nearly all actives have a fitted effect of over 55% in size
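Chicken DT40 Tdp1-/- cells complemented with human TDP1, screened without camptothecin (DMSO vehicle only), 400 cells/well. Compounds pin-transferred, cells incubated at 37 °C for at least 48 hr. Growth read as ATP-dependent luminescence (CellTiter-Glo, 30 min at RT).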
TGFb SMAD3 inh: inhibitors of TGF-b signaling. AID 588855. Potency, µM (top dose mostly 46.1 µM), without a hit: top-dose activity, negative = inhibition, most hits filed as inhibitors. hit rate 1.2% among 410,000. HepG2 CAGA-GFP TGF-b/SMAD3 reporter, GFP fluorescence, 18 h; TGF-beta stimulated, 500 pg/mL final; further: on the % scale 0 is the no-effect control and ±100 the full control effect; nearly all actives have a fitted effect of over 65% in size
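Using HEPG2 CAGA-GFP reporter cells at 1000 cells/well, we pinned test compounds, stimulated with recombinant TGF-beta (500 pg/mL final) and measured total well GFP after 18 h.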
HT1080-NT tox: kills 2HG-producing HT-1080-NT fibrosarcoma cells; HT-1080-NT fibrosarcoma viability, CellTiter-Glo ATP luminescence, 48 h; Potency, µM (doses to about 46.1 µM), for the others: at the highest dose activity, negative = less viability, actives largely listed as cytotoxic; hit rate 1.6% among 360,000;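 further: NT is the 2HG producing partner of a matched IDH1 knockdown line; 0% = DMSO-treated cells and -100% = media-only wells without cells; nearly all actives have a fitted effect of over 55% in size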
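Toxicity toward the 2HG-producing NT line was scored as %Activity, normalised to DMSO and no-cell wells, from CellTiter-Glo luminescence after 48 hours' treatment.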
TDP1 cell CPT: DT40-hTDP1 cell growth loss with CPT; chicken DT40 Tdp1-/-;hTDP1 cells + 20 nM CPT, ATP luminescence, 48 h; Potency, µM (doses to about 46.2 µM), for inactives: at the highest dose activity change, negative = growth inhibition, most hits filed as inhibitors; hit rate 12% among 420,000; AID 686979; further: on the % scale 0 is the no-effect control and ±100 the full control effect; nearly all actives have a fitted effect of over 55% in size
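Chicken DT40 Tdp1-/- cells stably complemented with human TDP1 were seeded at 400 cells/well in medium containing 20 nM camptothecin, exposed to pin-transferred compounds, and grown at 37 °C for at least 48 hr. Viability was read as ATP luminescence.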
Numbers without * were called inactive; ? = inconclusive; . = no result shown; [ ] = dose if it differs, or a comment. Hits are enriched below; roughly 17% of the tested compounds scored in any of these assays. The call rests on the fitted dose curve; in most records, active means well fitted curve in the direction sought with a large enough effect; inconclusive means small, poorly fitted or top-dose-only effect, or another doubt; inactive means no such curve, though single readings can be large; an effect the other way counts as inactive or inconclusive. Potency means the concentration at half of the fitted maximal effect.

SMILES	HepG2 viability	HT1080 IDH1KD tx	TDP1 cell noCPT	TGFb SMAD3 inh	HT1080-NT tox	TDP1 cell CPT
O=c1c(S(=O)(=O)c2ccccc2)cn(Cc2ccccc2)c2cc(N3CCOCC3)c(F)cc12	-3%	.	?	5%	.	21µM*
CCOC(=O)c1cc2c(ccn2C)n1CC(=O)N(Cc1ccccc1)c1ccccc1	0%	-16%	?	?	-9%	23µM*
CC1CCN(C(C)C(=O)Nc2ccccc2-c2ccccc2)CC1 (stereo unspecified)	-30%	-15%	?	?	-25%	?
Cn1c(SCC(=O)Nc2ccc(F)cc2)nc2c([nH]c3ccccc32)c1=O	-52%	2%	?	-49%	-2%	18µM*
Cc1ccc(NC(=O)NCCc2c(C)nn(C)c2C)cc1Cl	-20%	.	23µM*	-1%	.	?
O=C(CSc1cn(CCNC(=O)c2ccccc2F)c2ccccc12)Nc1ccc(F)cc1	-33%	.	23µM*	?	.	23µM*
COc1ccccc1C(=O)N1c2ccccc2Sc2ccccc21	-27%	-24%	5.8µM*	?	-14%	5.8µM*
COCC(=O)N1CCN(c2cccc(C(F)(F)F)c2)CC1	-16%	3%	-23%	-11%	14%	?
CCOC(=O)[C@]12CCC=C1N(CCC1=CCCCC1)C(=O)[C@H](CC(=O)N1CCCC1)C2	.	9%	?	.	18%	23µM*
CCOc1ccc(Nc2oc(/C=C/c3cc(OC)c(OC)c(OC)c3)nc2C#N)cc1	0%	.	?	2%	.	?
CN(Cc1ccccc1)c1nc(-c2cccc([N+](=O)[O-])c2)nc2ccccc12	-4%	20%	18µM*	3%	27%	18µM*
O=C(NCc1ccco1)C1CCN(c2nc3ccccc3n2Cc2ccc(F)cc2)CC1	16%	-13%	16µM*	22%	-12%	?
CC(=O)Nc1ccc(NC(=O)CSc2nc3ccccc3nc2N2CCOCC2)cc1	3%	.	-23%	?	.	-24%
Cc1ccc(OCc2nc3ccccc3n2C(C(=O)NC(C)(C)C)c2ccncc2)cc1 (stereo unspecified)	.	0%	2%	.	16%	-6%
CC(C)CCNC(=O)CCCc1ccccc1	-3%	2%	-1%	-11%	-3%	7%
CCOC(=O)Nc1nc(-c2ccccc2)c(C(=O)c2ccccc2)s1	8%	0.58µM*	0.65µM*	?	0.58µM*	0.58µM*
O=C(Cc1cccc(NC(=O)C2CCN(C(=O)CCc3ccccc3)CC2)c1)Nc1cccc(C(=O)N2CCCCC2)c1	-25%	-3%	18µM*	?	-10%	?
Cc1cc(C)cc(OCC(O)CN2CCC(CN3C(=O)c4cccc5cccc(c45)C3=O)CC2)c1 (stereo unspecified)	20µM*	18µM*	?	?	18µM*	15µM*
O=[N+]([O-])c1ccc(-c2nnc(-c3ccccc3)c(NCCCO)n2)cc1	-19%	-7%	16µM*	-7%	1%	21µM*
O=C(COc1ccc2ccccc2c1)NNC(=O)c1cnccn1	-33%	-6%	23µM*	-17%	-9%	23µM*
CCc1ccc(NC(=O)C(C)Sc2nnc(CN3CCCC3)o2)cc1 (stereo unspecified)	4%	7%	5%	3%	6%	-10%
Cc1ccc2cc(C#N)c(N3CCCN(S(=O)(=O)c4ccccc4)CC3)nc2c1	0%	25%	26µM*	8%	2%	?
OCCN1CCN(CCCN2c3ccccc3Sc3ccc(Cl)cc32)CC1	16µM*	?	29µM*	?	?	23µM*
COC(=O)c1c(NC(=O)/C=C/c2ccc(OC)c(OC)c2)sc2c1CCC2	6%	.	9.2µM*	-3%	.	?
CCOC(=O)CC(NC(=O)Cn1nnc(-c2ccccc2)n1)c1ccc(OC)cc1 (stereo unspecified)	-19%	-4%	-6%	-15%	-14%	-8%
SMILES	HepG2 viability	HT1080 IDH1KD tx	TDP1 cell noCPT	TGFb SMAD3 inh	HT1080-NT tox	TDP1 cell CPT
COc1ccc(N(C)C(=O)CCn2cnc3onc(-c4ccc(F)cc4)c3c2=O)c(OC)c1	-23%	.	13µM*	-13%	.	21µM*
C(=C\c1c[nH]c2ccccc12)/c1ccc2ccccc2n1	-45%	.	?	12%	.	?
C1=Cc2ccccc2/C1=C/c1ccc2c(c1)OCO2	-34%	.	-21%	3%	.	-13%
NC(=O)C1CCN(C(=O)C2CC(=O)N(Cc3ccccc3)C2)CC1 (stereo unspecified)	-3%	15%	21%	-2%	15%	3%
COc1ccc(CCN2CC(C(=O)N3CCN(C(C)=O)CC3)CCC2=O)cc1 (stereo unspecified)	-8%	-6%	-7%	-11%	-15%	-21%
CC(=O)Nc1cccc(NC(=O)c2csc(C)c2)c1	9%	9%	12%	1%	4%	-1%
COC(=O)C1=C(C)N(Cc2ccco2)C(=O)C1	3%	20%	-18%	-23%	26%	-9%
Cc1nnc(-c2cccc(Br)c2)c2cn(-c3cccc(Br)c3)nc12	-14%	-28%	16µM*	0%	-11%	?
CN(C1CCCCC1)S(=O)(=O)c1ccc2c(c1)c(=O)c(C(=O)N1CCN(c3ccccc3)CC1)cn2C	12%	.	0%	-5%	.	-11%
O=C(O)CC/C(=N\NC(=O)c1ccccc1Br)c1ccccc1	1%	11%	-8%	-7%	13%	-8%
CCOc1ccc(-n2cc(C(=O)Nc3ccc(Cl)cn3)c3cc(OC)c(OC)cc3c2=O)cc1	-4%	1%	-27%	-3%	-7%	2.9µM*
Cc1sc2nc(SCC(=O)NCCO)n(C)c(=O)c2c1C	12%	2%	-3%	12%	7%	-15%
